Experimental data reported in the supplement of paper PMC4466140.

B1: unnamed (peptide)
chain: PHNPSPFFPPPDFND

target: ScBbc1; experiment: SPOT peptide array binding signal intensity (averaged, normalized) (arbitrary units (background-subtracted, floor 0; scale differs between SH3 domains)); higher = stronger binding of the SH3 domain to the peptide
Summary of the method: (§1)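 Binding signal is given in arbitrary units that differ between domains and is the normalized, background-subtracted spot intensity averaged across replicates. Each GST-SH3 fusion from one of four yeast species was made in E. coli BL21(DE3), purified on glutathione Sepharose and incubated at 10 μg/ml overnight at 4°C on cellulose-bound synthetic 15-mer peptides in which cysteines were replaced by serines. Detection used anti-GST antibody, an HRP anti-mouse secondary and luminol, followed by imaging and Genespotter quantification.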

Row | Binder | SPOT peptide array binding signal intensity
1 | B1 | 0.5

target: ScBem1-D1; experiment: as above
Summary of the method: as §1

Row | Binder | SPOT peptide array binding signal intensity
2 | B1 | ≤ 0

target: ScBzz1-D1; experiment: as above
Summary of the method: as §1

Row | Binder | SPOT peptide array binding signal intensity
3 | B1 | ≤ 0

target: ScBzz1-D2; experiment: as above
Summary of the method: as §1

Row | Binder | SPOT peptide array binding signal intensity
4 | B1 | 10.5

target: ScCyk3; experiment: as above
Summary of the method: as §1

Row | Binder | SPOT peptide array binding signal intensity
5 | B1 | ≤ 0

target: ScFus1; experiment: as above
Summary of the method: as §1

Row | Binder | SPOT peptide array binding signal intensity
6 | B1 | ≤ 0

target: ScHof1; experiment: as above
Summary of the method: as §1

Row | Binder | SPOT peptide array binding signal intensity
7 | B1 | 0.25

target: ScHse1; experiment: as above
Summary of the method: as §1

Row | Binder | SPOT peptide array binding signal intensity
8 | B1 | 5

target: ScLsb1; experiment: as above
Summary of the method: as §1

Row | Binder | SPOT peptide array binding signal intensity
9 | B1 | ≤ 0

target: ScLsb2; experiment: as above
Summary of the method: as §1

Row | Binder | SPOT peptide array binding signal intensity
10 | B1 | ≤ 0

target: ScLsb3; experiment: as above
Summary of the method: as §1

Row | Binder | SPOT peptide array binding signal intensity
11 | B1 | ≤ 0

target: ScLsb4; experiment: as above
Summary of the method: as §1

Row | Binder | SPOT peptide array binding signal intensity
12 | B1 | 1

target: ScMyo3; experiment: as above
Summary of the method: as §1

Row | Binder | SPOT peptide array binding signal intensity
13 | B1 | 920

target: ScMyo5; experiment: as above
Summary of the method: as §1

Row | Binder | SPOT peptide array binding signal intensity
14 | B1 | 613

target: ScNbp2; experiment: as above
Summary of the method: as §1

Row | Binder | SPOT peptide array binding signal intensity
15 | B1 | 5

target: ScPex13; experiment: as above
Summary of the method: as §1

Row | Binder | SPOT peptide array binding signal intensity
16 | B1 | 512

target: ScRvs167; experiment: as above
Summary of the method: as §1

Row | Binder | SPOT peptide array binding signal intensity
17 | B1 | ≤ 0

target: ScSho1; experiment: as above
Summary of the method: as §1

Row | Binder | SPOT peptide array binding signal intensity
18 | B1 | ≤ 0

target: ScSla1-D1-D2; experiment: as above
Summary of the method: as §1

Row | Binder | SPOT peptide array binding signal intensity
19 | B1 | ≤ 0

target: ScSla1-D3; experiment: as above
Summary of the method: as §1

Row | Binder | SPOT peptide array binding signal intensity
20 | B1 | 3

target: SpAbp1-D1; experiment: as above
Summary of the method: as §1

Row | Binder | SPOT peptide array binding signal intensity
21 | B1 | 5

target: SpBbc1; experiment: as above
Summary of the method: as §1

Row | Binder | SPOT peptide array binding signal intensity
22 | B1 | ≤ 0

target: SpBzz1-D1; experiment: as above
Summary of the method: as §1

Row | Binder | SPOT peptide array binding signal intensity
23 | B1 | 30

target: SpBzz1-D2; experiment: as above
Summary of the method: as §1

Row | Binder | SPOT peptide array binding signal intensity
24 | B1 | 1

target: SpCyk3; experiment: as above
Summary of the method: as §1

Row | Binder | SPOT peptide array binding signal intensity
25 | B1 | ≤ 0

target: SpHof1; experiment: as above
Summary of the method: as §1

Row | Binder | SPOT peptide array binding signal intensity
26 | B1 | ≤ 0

target: SpHof1-2; experiment: as above
Summary of the method: as §1

Row | Binder | SPOT peptide array binding signal intensity
27 | B1 | ≤ 0

target: SpHof1-3; experiment: as above
Summary of the method: as §1

Row | Binder | SPOT peptide array binding signal intensity
28 | B1 | ≤ 0

target: SpHse1; experiment: as above
Summary of the method: as §1

Row | Binder | SPOT peptide array binding signal intensity
29 | B1 | 69.8

target: SpLsb1; experiment: as above
Summary of the method: as §1

Row | Binder | SPOT peptide array binding signal intensity
30 | B1 | 18

target: SpLsb4; experiment: as above
Summary of the method: as §1

Row | Binder | SPOT peptide array binding signal intensity
31 | B1 | ≤ 0

target: SpMyo1; experiment: as above
Summary of the method: as §1

Row | Binder | SPOT peptide array binding signal intensity
32 | B1 | 118

target: SpNbp2; experiment: as above
Summary of the method: as §1

Row | Binder | SPOT peptide array binding signal intensity
33 | B1 | 3

target: SpPex13; experiment: as above
Summary of the method: as §1

Row | Binder | SPOT peptide array binding signal intensity
34 | B1 | ≤ 0

target: SpRvs167; experiment: as above
Summary of the method: as §1

Row | Binder | SPOT peptide array binding signal intensity
35 | B1 | 3.33

target: SpSla1-D1-D2; experiment: as above
Summary of the method: as §1

Row | Binder | SPOT peptide array binding signal intensity
36 | B1 | ≤ 0

target: SpSla1-D3; experiment: as above
Summary of the method: as §1

Row | Binder | SPOT peptide array binding signal intensity
37 | B1 | ≤ 0
